The entries come from a sample that favours hits as a whole.
GFP derepression: qHTS Assay for Epigenetic Modulators; Potency, µM (doses to about 46.1 µM), without a hit: at the highest dose GFP derepression (activation); actives 0.09% (n = 68,000); mouse C127i GFP locus derepression, cytometry, 30 h; note: % of control where 0% means no effect
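Derepression screen: silenced CMV-GFP reporter in murine C127i cells, 30 h compound incubation at 37 C, washed cells imaged by laser-scanning cytometer to enumerate GFP-expressing objects of 20 to 120 um.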
USP2a inhib: qHTS Assay for Inhibitors of Ubiquitin-specific Protease USP2a; Ubiquitin carboxyl-terminal hydrolase 2 (Homo sapiens), O75604; USP2a enzymatic assay, qHTS inhibition; Potency, µM (highest dose often 38.3 µM), for inactives: at the highest dose activity change, negative = inhibition, most hits filed as inhibitors; actives 0.1% (n = 60,000); note: potency is the fitted concentration of half-maximal effect; nearly all actives have a fitted effect of over 60% in size
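Inhibition is measured in a cell-free coupled assay with 20 nM USP2 core, 20 nM Ub-PLA2 and 20 uM NBD C6-HPC, 2.5 h incubation. Activity normalized to NEM control.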
HBB splicing: qHTS Assay for Modulators of Hemoglobin Beta Chain Splicing. HBB splicing reporter cell assay, activation; EGFP reporter with mutant IVS2-654 intron; response scale: normalised to 500 nM splice-correcting PNA. Potency, µM (top dose mostly 46.1 µM), inactives show at the highest dose activation, most hits filed as activators. actives 0.06% (n = 65,000). AID 925, 2007; note: potency is the fitted concentration of half-maximal effect; 0% is about no effect
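HeLa cells stably expressing EGFP interrupted by mutant beta-globin intron 2 (IVS2-654), 500/well in 2% FCS. Treated with compound for 2 days at 37C. Splicing correction scored as total well GFP intensity (488 nm excitation, 500-520 nm emission); 500 nM antisense PNA served as control.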
GBA activity: Glucocerebrosidase; Potency, µM; actives 1.1% (n = 48,000); purified enzyme, resorufin glucoside fluorescence (screen aimed at inhibitors), 20 min; AID 360, 2006; Lysosomal acid glucosylceramidase (Homo sapiens), P04062; in the data active = potency below about 15 µM; inconclusive = mostly about 16 µM to 33 µM;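 note: potency is the fitted concentration of half-maximal effect; the screen sought inhibitors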
Target sequence (P04062 whole entry, looked up): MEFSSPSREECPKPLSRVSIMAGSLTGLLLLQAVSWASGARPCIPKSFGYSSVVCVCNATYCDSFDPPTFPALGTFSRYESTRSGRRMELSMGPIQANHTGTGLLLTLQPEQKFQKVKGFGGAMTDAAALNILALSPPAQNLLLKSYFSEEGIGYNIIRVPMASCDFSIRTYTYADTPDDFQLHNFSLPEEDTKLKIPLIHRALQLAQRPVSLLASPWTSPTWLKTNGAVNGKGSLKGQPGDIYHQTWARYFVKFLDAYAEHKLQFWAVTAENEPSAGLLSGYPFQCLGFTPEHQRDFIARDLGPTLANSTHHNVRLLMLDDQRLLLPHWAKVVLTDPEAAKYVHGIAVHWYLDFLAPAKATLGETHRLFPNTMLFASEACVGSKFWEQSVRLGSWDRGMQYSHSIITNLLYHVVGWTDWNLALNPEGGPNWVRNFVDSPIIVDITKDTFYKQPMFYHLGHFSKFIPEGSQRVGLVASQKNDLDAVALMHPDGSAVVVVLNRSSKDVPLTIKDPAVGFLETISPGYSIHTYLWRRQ
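Compounds titrated against 0.2 nM normal enzyme, 30 uM resorufin beta-D-glucopyranoside substrate, citrate/phosphate buffer with taurocholate and tween-20, pH 5.9. Reaction ran 20 min at room temperature; fluorescence (Ex 548/Em 600) gave AC50.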
Ub-GFP proteasome: Ubiquitin-GFP Assay; 67,000 tested, under 10 active; AID 526, 2006; Ubiquitin-GFP reporter cells, proteasome inhibition, GFP fluorescence; response scale: untreated = 0%, 10 µM MG-132 = 100%; Potency, µM (titrated, usually from 45.9 µM), for the others: at the top dose activation (GFP accumulation), hits mostly activators; active = well fitted activation curve with a large enough effect, not every such curve was filed as active; inconclusive = small, poorly fitted or top-dose-only effect, or another doubt; inactive = no such curve, though single readings can be large or run the other way; note: potency is the fitted concentration of half-maximal effect
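Reporter cells (U2OS, ubiquitin-G76V-GFP fusion) are plated overnight, then treated 4 hr at 37 °C with compound titrations from 46 uM down to 2.9 nM. Activity is scaled against untreated cells and 10 uM MG-132.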
The depositor's hits bear a star; i = inactive; ? = inconclusive; / = no result shown; [ ] = remark or other dose. Unless noted, calls come from the whole dose curve; as a rule, active = well fitted curve in the direction sought with a large enough effect; inconclusive = small, poorly fitted or top-dose-only effect, or another doubt; inactive = no such curve, though single readings can be large; an effect the other way counts as inactive or inconclusive.

SMILES	GFP derepression	USP2a inhib	HBB splicing	GBA activity	Ub-GFP proteasome
COCc1nnc(NC(=O)c2ccc(NC(C)=O)cc2)s1	-2%	-8%	-5%	6.8*	8%
CCc1nnc(NC(=O)c2ccc(-c3cccc(C(F)(F)F)c3)o2)s1	-4%	6%	0%	1.8*	5%
Cc1nn(-c2ccccc2)c(Cl)c1C1C(C#N)=C(N)OC2=C1C(=O)CCC2 (configuration not stated)	-1%	17%	1%	i	-2%
O=C(CN1CCCC1)Nc1ccc(NC(=O)Nc2ccccc2Cl)cc1	-2%	15%	0%[57.5 µM]	13*	-1%
CNC1CCC(c2ccc(Cl)c(Cl)c2)c2ccccc21 (configuration not stated)	/	-7%	/	/	/
COc1ncc2nc(-c3ccccc3)c(=O)n(-c3ccccc3)c2n1	0%[9.22 µM]	27%	-1%	/	3%
Oc1ccc(Nc2nc(N3CCCC3)c3ccccc3n2)cc1	-1%	/	0%[57.5 µM]	8.8*	3%
Cc1cccc(Nc2nc(N)nc(CN3CCN(Cc4ccc5c(c4)OCO5)CC3)n2)c1	0%	32%	-1%[57.5 µM]	9.8*	-6%
COc1ccccc1Nc1nc(N)nc(CSc2ncccn2)n1	2%	0%	0%	>77	4%
COc1ccc(CC(=O)Nc2cccc(-c3nnc(-c4cccc(C)c4)o3)c2)cc1OC	-6%	25%	-1%	11*	2%
O=C(c1csnn1)N1CCC2(CC1)CN(c1ccccn1)C2	2%[9.22 µM]	3%	1%	/	1%
Nc1nc(Sc2ccc([N+](=O)[O-])c3nonc23)c2[nH]cnc2n1	?	/	3.2µM*	/	-8%[9.17 µM]
Cc1nc(NCc2ccccc2)c2nc(-c3ccccc3)n(CC3CCN(C)CC3)c2n1	/	/	0%	/	4%
CCCC(=O)Nc1ccc(C(=O)Nc2nnc(COC)s2)cc1	2%	-7%	/	0.77*	-3%
COc1ccc(NC(=O)CN2CCN(CC(=O)Nc3ccccc3Cl)CC2)cc1Cl	2%	21%	-3%	/	-6%
COC(=O)c1ccc(C2C(C#N)=C(C)NC3=C2C(=O)CC(C)(C)C3)cc1 (configuration not stated)	8%	2%	-6%	12*	-3%
Cc1ccc(Cn2c(=N)n(CC(O)c3ccco3)c3ccccc32)cc1 (configuration not stated)	3%	19%	-1%	10*	-4%
CCn1cnc2cc(NCc3cccc(OC)c3O)ccc21	-4%	2%	1%	14*	5%
CN(C)Cc1ccccc1-c1ccc2ncnc(NC3CCNCC3)c2c1	0%[9.22 µM]	-8%	1%	/	-1%
O=C(NC1CCCCCCC1)C1CCN(S(=O)(=O)N2CCC3(CC2)OCCO3)CC1	2%	13%	-1%	11*	-12%
CCCc1[nH]n(-c2nc3ccccc3s2)c(=O)c1C=NCC1CCCO1 (configuration not stated)	-1%	122%	/	13*	2%
COCCOC(=O)C1=C(C)NC(SCC(=O)NC(C)(C)C)=C(C#N)C1c1ccco1 (configuration not stated)	-6%[20.6 µM]	/	/	/	/
COc1ccc(N2CCN(Cc3cc(=O)oc4c3ccc3ccccc34)CC2)cc1	6%	7%	-1%[57.5 µM]	3.3*	3%
CC(=O)O[C@@H]1[C@H]([N+]2(C)CCCCC2)C[C@@H]2[C@@H]3CC[C@@H]4C[C@@H](OC(C)=O)[C@H]([N+]5(C)CCCCC5)C[C@@]4(C)[C@H]3CC[C@]21C	0%	0%	2%	/	5%
COc1ccc(C(=O)Nc2nc(-c3cccs3)cs2)cc1	2%	-3%	0%	>77	-1%
SMILES	GFP derepression	USP2a inhib	HBB splicing	GBA activity	Ub-GFP proteasome
O=C(NCC1CCCO1)c1ccc2c(=O)n(CCc3ccccc3)c(=O)[nH]c2c1 (configuration not stated)	-2%	-6%	0%	>77	11%
COc1ccc(-c2ccc(-c3noc(-c4ccccc4C)n3)c(OC)n2)cc1	0%	15%	0%[57.5 µM]	11*	-1%
COc1cccc([C@@H]2Oc3ccc(OC)cc3/C(=N/O[C@@H](C)CN3CCCc4nc(C)c(C)cc43)[C@@H]2O)c1	/	/	0%[9.22 µM]	/	/
Cc1cccnc1NCc1ccc(O)c2ncccc12	10µM*	18%	/	>77	2%
c1nc(NCCN2CCOCC2)c2c3c(sc2n1)CCCCC3	3%	8%	0%	7.5*	-10%
O=C(Nc1nnc(C2CCCCC2)s1)c1cccs1	0%	-11%	-2%[57.5 µM]	>77	-5%
Cc1cc(N=Cc2c(O)n(-c3ccc4c(c3)OCO4)c(=O)c3ccccc23)ccn1	?	34%	-4%	11*	8%
Cc1cc(NC(=O)c2ccc3nc(-c4ccccc4)c(-c4ccccc4)nc3c2)no1	-3%	9%	2%	14*	17%
Cc1noc(/C=C/N(C)C)c1S(=O)(=O)N1CCCC(C(=O)NCc2ccc(Cl)cc2)C1 (configuration not stated)	-1%	47%	-1%	14*	-12%
C[C@@H]1NC(=O)[C@@H](C)COC(=O)[C@H](C)NC(=O)[C@@H](C)COC1=O	/	/	2%[9.22 µM]	/	/
Nc1c(S(=O)(=O)O)cc(Nc2ccc(Nc3nc(Cl)nc(Nc4ccc(S(=O)(=O)O)cc4)n3)c(S(=O)(=O)O)c2)c2c1C(=O)c1ccccc1C2=O	-1%	7.9µM*	1%	/	-3%
CN1CCN(c2ncc3nc(-c4ccccc4)c(=O)n(C)c3n2)CC1	14%[9.22 µM]	36%	0%	/	-3%
COc1ccccc1N1CCN(Cc2nc(N)nc(Nc3ccc(C)c(Cl)c3)n2)CC1	2%	45%	-3%[57.5 µM]	5.3*	1%
Cc1ccc(S(=O)(=O)c2c(N)n(/N=C/c3ccco3)c3nc4ccccc4nc23)cc1	0%	0%	-1%	>77	2%
Cc1cccc(C)c1OC[C@H](C)N	12%[20.6 µM]	11%[17.1 µM]	0%[20.6 µM]	/	-7%[20.5 µM]
Nc1nc(SCC(=O)NCc2ccco2)[nH]c(=O)c1-c1ccccc1	0%	-3%	0%	>77	2%
COc1ccc(Oc2ncc3nc(-c4ccc(F)cc4)c(=O)n(CCC#N)c3n2)cc1	16%[9.22 µM]	76%	1%	/	-9%
N#CC(C(=O)NCCc1ccccc1)c1nc2ccccc2nc1N1CCCCC1 (configuration not stated)	-1%	8%	0%	>77	-4%
O=C(Nc1nc(-c2ccc(S(=O)(=O)N3CCCC3)cc2)cs1)c1cccs1	2%	45%	-1%	?	7%
COc1ccc(C2CC(C(F)(F)F)n3nc(C(=O)O)c(Cl)c3N2)cc1OC (configuration not stated)	0%	-6%	1%[9.22 µM]	/	12%
CCCCOc1ccc(-c2c(C#N)c(N)nc(SCC(N)=O)c2C#N)cc1	-4%	?	-5%[57.5 µM]	8.8*	-5%
N=c1oc2c3c4c(cc2cc1C(=O)Nc1ccccc1)CCCN4CCC3	7%	110%	3.2µM*	?	?

Bioassay records as filed in PubChem.
